Columns and labels:
Experiment in all cases: DAPPL (digital affinity profiling via proximity ligation, sequencing); 10 mM Tris-HCl pH 7.5, 50 mM NaCl, 1 mM DTT, 4% glycerol, room temperature, 30 min; GST-TFs on glutathione beads, 16-mer random dsDNA library, 0.1% formaldehyde crosslink after washing; high values mean tight binding
Settings in all cases: protein: recombinant; tags: N-terminal GST; dsDNA, one strand shown
FLI1 = molecular target: T1, FLI1 (Homo sapiens, UniProt Q01543 1-452)
T1 sequence: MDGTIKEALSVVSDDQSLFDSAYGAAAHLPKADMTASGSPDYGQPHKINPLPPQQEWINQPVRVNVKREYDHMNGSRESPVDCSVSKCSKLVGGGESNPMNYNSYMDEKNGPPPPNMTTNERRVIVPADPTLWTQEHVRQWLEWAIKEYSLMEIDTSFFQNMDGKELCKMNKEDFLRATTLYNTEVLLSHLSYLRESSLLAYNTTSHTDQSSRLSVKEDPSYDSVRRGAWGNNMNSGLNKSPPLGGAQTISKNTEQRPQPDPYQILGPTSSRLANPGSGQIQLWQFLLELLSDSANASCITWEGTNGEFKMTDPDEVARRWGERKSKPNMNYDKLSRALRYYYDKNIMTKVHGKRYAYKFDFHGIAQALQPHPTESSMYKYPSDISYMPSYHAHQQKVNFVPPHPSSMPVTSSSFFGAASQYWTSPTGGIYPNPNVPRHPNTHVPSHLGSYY
How it was run: (§1)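 Pools were built from human transcription factors expressed in yeast as GST fusions, captured on glutathione beads and DNA-barcoded, along with a tag-only sample. Incubation with 200 nmole of a 16-mer random double-stranded DNA library lasted 30 min at room temperature in Tris/NaCl/DTT/glycerol buffer, and was followed by washing, 0.1% formaldehyde crosslinking, proximity ligation, PCR amplification and Illumina NextSeq500 sequencing. Binding signal is the quotient of each hexamer's read frequency for a factor and its frequency for the tag-only sample.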

GABPA = molecular target: T2, GABPA (Homo sapiens, UniProt Q06546 1-454)
T2 sequence: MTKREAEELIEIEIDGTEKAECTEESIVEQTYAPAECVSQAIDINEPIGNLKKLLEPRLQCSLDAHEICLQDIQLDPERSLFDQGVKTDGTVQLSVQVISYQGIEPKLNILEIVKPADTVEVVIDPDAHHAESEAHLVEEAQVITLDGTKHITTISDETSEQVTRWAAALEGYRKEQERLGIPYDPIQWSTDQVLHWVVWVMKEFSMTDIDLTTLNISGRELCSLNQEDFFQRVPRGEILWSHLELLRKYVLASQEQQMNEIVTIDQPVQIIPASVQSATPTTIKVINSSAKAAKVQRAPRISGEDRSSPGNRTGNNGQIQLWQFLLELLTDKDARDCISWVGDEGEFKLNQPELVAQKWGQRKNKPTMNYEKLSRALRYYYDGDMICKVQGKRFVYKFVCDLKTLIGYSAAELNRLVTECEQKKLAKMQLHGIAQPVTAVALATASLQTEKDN
How it was run: as §1

ERG = molecular target: T3, ERG (Homo sapiens, UniProt P11308 1-479)
T3 sequence: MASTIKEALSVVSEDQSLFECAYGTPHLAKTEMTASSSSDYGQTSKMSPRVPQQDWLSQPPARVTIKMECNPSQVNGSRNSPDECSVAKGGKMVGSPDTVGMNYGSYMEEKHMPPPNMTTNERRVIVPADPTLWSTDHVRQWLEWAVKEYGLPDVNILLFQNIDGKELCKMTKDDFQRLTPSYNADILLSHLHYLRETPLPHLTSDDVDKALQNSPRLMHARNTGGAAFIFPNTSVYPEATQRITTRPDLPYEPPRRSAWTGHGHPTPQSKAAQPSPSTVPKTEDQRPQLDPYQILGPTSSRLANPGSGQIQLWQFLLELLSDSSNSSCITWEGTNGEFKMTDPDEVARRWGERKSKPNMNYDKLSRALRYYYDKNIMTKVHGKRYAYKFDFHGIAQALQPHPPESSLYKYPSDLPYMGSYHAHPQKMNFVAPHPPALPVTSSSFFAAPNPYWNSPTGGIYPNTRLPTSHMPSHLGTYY
How it was run: as §1

ELF1 = ELF1 (Homo sapiens, UniProt P32519 1-619)
Sequence of ELF1 (P32519 whole entry): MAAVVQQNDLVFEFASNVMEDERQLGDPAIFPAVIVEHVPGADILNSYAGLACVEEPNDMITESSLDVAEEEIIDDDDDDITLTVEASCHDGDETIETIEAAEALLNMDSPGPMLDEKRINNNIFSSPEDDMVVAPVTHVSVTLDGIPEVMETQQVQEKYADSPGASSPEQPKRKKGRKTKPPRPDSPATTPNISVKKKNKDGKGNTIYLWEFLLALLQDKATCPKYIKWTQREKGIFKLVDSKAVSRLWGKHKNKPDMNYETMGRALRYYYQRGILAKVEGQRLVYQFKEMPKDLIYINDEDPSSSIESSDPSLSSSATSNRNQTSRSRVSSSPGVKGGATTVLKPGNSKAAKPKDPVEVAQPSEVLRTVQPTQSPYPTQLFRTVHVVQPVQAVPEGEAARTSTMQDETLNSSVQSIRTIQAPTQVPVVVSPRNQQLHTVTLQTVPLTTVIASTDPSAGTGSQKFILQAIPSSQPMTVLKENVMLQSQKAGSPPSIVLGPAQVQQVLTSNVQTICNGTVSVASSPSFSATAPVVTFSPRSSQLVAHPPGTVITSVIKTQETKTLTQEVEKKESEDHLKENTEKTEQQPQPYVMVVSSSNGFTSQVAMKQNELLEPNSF
How it was run: as §1

EHF = molecular target: T4, EHF (Homo sapiens, UniProt Q9NZC4 1-300)
T4 sequence: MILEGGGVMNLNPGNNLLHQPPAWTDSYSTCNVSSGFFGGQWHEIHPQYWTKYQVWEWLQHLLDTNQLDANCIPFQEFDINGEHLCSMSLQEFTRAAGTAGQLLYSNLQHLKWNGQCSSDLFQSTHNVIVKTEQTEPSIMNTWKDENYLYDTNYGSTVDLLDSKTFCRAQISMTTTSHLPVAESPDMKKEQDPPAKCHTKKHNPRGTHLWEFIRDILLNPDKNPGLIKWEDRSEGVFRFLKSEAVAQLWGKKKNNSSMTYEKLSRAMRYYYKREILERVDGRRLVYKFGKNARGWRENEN
How it was run: as §1

SPI1 = SPI1 (Homo sapiens, UniProt P17947 1-270)
How it was run: as §1

SPIB = SPIB (Homo sapiens, UniProt Q01892 1-262)
Sequence of SPIB (Q01892 whole entry): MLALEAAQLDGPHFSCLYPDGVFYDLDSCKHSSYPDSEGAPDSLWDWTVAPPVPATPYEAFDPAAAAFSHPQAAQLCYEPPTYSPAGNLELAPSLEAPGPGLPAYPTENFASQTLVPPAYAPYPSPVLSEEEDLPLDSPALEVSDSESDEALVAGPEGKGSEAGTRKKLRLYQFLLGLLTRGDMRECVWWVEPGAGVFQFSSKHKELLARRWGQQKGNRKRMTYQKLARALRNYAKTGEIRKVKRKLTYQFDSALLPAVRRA
How it was run: as §1

ELK3 = molecular target: T5, ELK3 (Homo sapiens, UniProt P41970 1-407)
T5 sequence: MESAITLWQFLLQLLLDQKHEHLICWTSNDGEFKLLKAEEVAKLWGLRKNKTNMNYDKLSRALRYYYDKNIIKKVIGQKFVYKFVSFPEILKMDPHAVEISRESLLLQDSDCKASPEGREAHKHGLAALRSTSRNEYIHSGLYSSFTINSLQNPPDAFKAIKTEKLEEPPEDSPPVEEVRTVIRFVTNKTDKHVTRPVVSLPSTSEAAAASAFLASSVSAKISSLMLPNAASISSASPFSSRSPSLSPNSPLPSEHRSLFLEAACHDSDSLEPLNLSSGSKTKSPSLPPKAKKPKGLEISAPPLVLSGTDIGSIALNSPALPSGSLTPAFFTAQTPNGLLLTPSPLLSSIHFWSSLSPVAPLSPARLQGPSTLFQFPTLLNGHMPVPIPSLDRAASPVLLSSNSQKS
How it was run: as §1

Row | Sequence | binding signal (FLI1) | binding signal (GABPA) | binding signal (ERG) | binding signal (ELF1) | binding signal (EHF) | binding signal (SPI1) | binding signal (SPIB) | binding signal (ELK3)
1 | GAATCT | 1.03 fold enrichment (6-mer frequency, TF over GST control) | 1.15 fold enrichment (6-mer frequency, TF over GST control) | 1.04 fold enrichment (6-mer frequency, TF over GST control) | 1.04 fold enrichment (6-mer frequency, TF over GST control) | 1.06 fold enrichment (6-mer frequency, TF over GST control) | 1.07 fold enrichment (6-mer frequency, TF over GST control) | 1.1 fold enrichment (6-mer frequency, TF over GST control) | 1.08 fold enrichment (6-mer frequency, TF over GST control)
2 | CATCGA | 1.12 fold enrichment (6-mer frequency, TF over GST control) |  |  | 1.12 fold enrichment (6-mer frequency, TF over GST control) | 1.16 fold enrichment (6-mer frequency, TF over GST control) | 1.09 fold enrichment (6-mer frequency, TF over GST control) | 1.03 fold enrichment (6-mer frequency, TF over GST control) | 1.03 fold enrichment (6-mer frequency, TF over GST control)
3 | GGGTTT | 1.17 fold enrichment (6-mer frequency, TF over GST control) | 1.1 fold enrichment (6-mer frequency, TF over GST control) | 1.1 fold enrichment (6-mer frequency, TF over GST control) | 1.1 fold enrichment (6-mer frequency, TF over GST control) | 1.11 fold enrichment (6-mer frequency, TF over GST control) | 1.05 fold enrichment (6-mer frequency, TF over GST control) | 1.05 fold enrichment (6-mer frequency, TF over GST control) | 1.03 fold enrichment (6-mer frequency, TF over GST control)
4 | TTTGAG | 1.13 fold enrichment (6-mer frequency, TF over GST control) | 1.28 fold enrichment (6-mer frequency, TF over GST control) | 1.05 fold enrichment (6-mer frequency, TF over GST control) | 1.13 fold enrichment (6-mer frequency, TF over GST control) | 1.09 fold enrichment (6-mer frequency, TF over GST control) | 1.16 fold enrichment (6-mer frequency, TF over GST control) | 1.12 fold enrichment (6-mer frequency, TF over GST control) | 

From PMC7862700, “An all-to-all approach to the identification of sequence-specific readers for epigenetic DNA modifications on cytosine”
